Source: PubChem BioAssay (NCI)
Compounds without any hit were thinned out: in the full panel of roughly 79,000, 15% have a hit. Activity calls are given as the source filed them. No stated cut-off is given here; in the data, active means growth inhibition above about 70%; inactive means the rest.

Tests used:
[1] = NCI Yeast Anticancer Drug Screen. Data for the sgs1 mgt1 strain (AID 161);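 further: 0% = growth of cultures given vehicle only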; conditions: S. cerevisiae sgs1 mgt1 strain, stronger effect = higher value
Outline: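 Growth of a repair-deficient yeast mutant was monitored after compound treatment and expressed as inhibition relative to vehicle-treated cultures.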

[2] = NCI Yeast Anticancer Drug Screen. Data for the CLN2oe strain (AID 163);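 further: 0% = growth of vehicle-only control cultures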; conditions: S. cerevisiae CLN2oe strain, stronger effect = higher value
Outline: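 Values reflect how much compound exposure reduced yeast growth, referenced to vehicle-exposed cells. Assay organism is a strain with a defined genetic change affecting cell-cycle control.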

[3] = NCI Yeast Anticancer Drug Screen. Data for the cln2 rad14 strain (AID 165);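 further: 0% = growth equal to vehicle treated cultures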; conditions: S. cerevisiae cln2 rad14 strain, stronger effect = higher value
Outline: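 Relative to vehicle controls, growth inhibition of compound-treated cln2 rad14 yeast was recorded.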

[4] = NCI Yeast Anticancer Drug Screen. Data for the bub3 strain (AID 167); conditions: S. cerevisiae bub3 mutant strain, stronger effect = higher value
Outline: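 Screening used yeast with an engineered genetic alteration affecting cell cycle control. Compound-exposed cultures were compared with vehicle cultures, and reduced growth was taken as inhibition.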

[5] = NCI Yeast Anticancer Drug Screen. Data for the wt2 strain (AID 169);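 further: 0% = growth of vehicle-treated yeast cultures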; conditions: S. cerevisiae wt2 strain growth inhibition, stronger effect = higher value
Outline: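 Values express reduction in yeast growth under compound treatment, referenced to vehicle-treated cells.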

[6] = NCI Yeast Anticancer Drug Screen. Data for the mlh1 strain (AID 171);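 further: 0% = growth of vehicle-treated control cultures of the same strain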; conditions: S. cerevisiae mlh1 strain growth inhibition, stronger effect = higher value
Outline: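 Steps: expose the defined-mutant yeast strain to compound; expose a parallel culture to vehicle; measure growth; express compound effect as inhibition relative to the vehicle culture.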

[7] = NCI Yeast Anticancer Drug Screen. Data for the sgs1 strain (AID 173);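 further: 0% = growth of vehicle-only control cultures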; conditions: S. cerevisiae sgs1 mutant, stronger effect = higher value
Outline: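 Treat defined-mutant yeast with compound; measure growth; calculate inhibition relative to vehicle-treated cells.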

[8] = NCI Yeast Anticancer Drug Screen. Data for the mlh1 rad18 strain (AID 175); conditions: S. cerevisiae mlh1 rad18 strain growth inhibition, stronger effect = higher value
Outline: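 Test agents were incubated with a yeast strain of defined genotype (DNA damage repair defect). Inhibition of growth was derived by comparison with vehicle-exposed cultures.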

[9] = NCI Yeast Anticancer Drug Screen. Data for the rad18 strain (AID 177); conditions: S. cerevisiae rad18 mutant growth inhibition, stronger effect = higher value
Outline: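 A genetically defined yeast mutant impaired in DNA damage repair was treated with test compounds, then its growth was measured against cultures receiving vehicle alone.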

[10] = at 5.0 µM (retest, dose inferred, filed as 0.5)
[11] = at 50.0 µM (retest, dose inferred, filed as 5.0)

Measured: growth inhibition

COc1ccc(N=CN(C)C)c(C)c1
active: [1]; [11] 97% | [1]; at 50.0 µM 93.5% | [2]; at 33.0 µM 84% | [2]; at 100.0 µM 93% | [3]; [11] 96% | [3]; at 50.0 µM 92% | [4]; at 33.0 µM 88% | [4]; [11] 95% | [4]; at 50.0 µM 91.9% | [4]; at 100.0 µM 94% | [5]; at 33.0 µM 87% | [5]; at 100.0 µM 96% | [6]; at 33.0 µM 93% | [6]; at 100.0 µM 96% | [7]; at 33.0 µM 89% | [7]; at 100.0 µM 95% | [8]; [11] 72% | [9]; at 33.0 µM 89% | [9]; at 100.0 µM 93%
inactive: [1]; [10] -4% | [2]; at 1.2 µM -28% | [2]; at 3.7 µM -34% | [2]; at 11.0 µM -10% | [3]; [10] 63% | [4]; at 1.2 µM -30% | [4]; at 3.7 µM -9% | [4]; [10] 44% | [4]; at 11.0 µM -28% | [5]; at 1.2 µM -26% | [5]; at 3.7 µM -39% | [5]; at 11.0 µM -27% | [6]; at 1.2 µM -37% | [6]; at 3.7 µM -3% | [6]; at 11.0 µM -16% | [7]; at 1.2 µM -45% | [7]; at 3.7 µM -40% | [7]; at 11.0 µM -59% | [8]; [10] 44% | [8]; at 50.0 µM 48.4% | [9]; at 1.2 µM -50% | [9]; at 3.7 µM -55% | [9]; at 11.0 µM -8%
